Bioassay records from PubChem.
SARS PLP yeast: blocks SARS-CoV papain-like protease in a yeast assay | S. cerevisiae expressing SARS-CoV PLpro, growth rescue | Potency, µM (top dose mostly 32.9 µM), most hits filed as activators | hit rate 0.19% among 330,000; calls by dose curve; further: nearly all actives have a fitted effect of over 55% in size
Shiga inhibitor: Shiga toxin inhibition; inhibition, % at 38.7 µM; Vero cells, Shiga toxin protein synthesis inhibition reporter; hit rate 9.2% among 290,000; in the data active means inhibition mostly above about 28%, no sharp cut-off; inactive means mostly below about 43%
AMA1-RON2 inh: inhibitors of Plasmodium falciparum AMA1-RON2 interaction; AID 720542; hit rate 0.2% among 360,000; Potency, µM (highest dose often 58.2 µM), actives largely listed as inhibitors; AlphaScreen AMA1-biotinylated RON2 peptide binding; further: nearly all actives have a fitted effect of over 45% in size
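AMA1 (3D7) with his tag at 25 nM final met compounds first, then biotinylated RON2 peptide at 25 nM; detection used donor plus acceptor beads, 10 µg/mL apiece, read by AlphaScreen after 30 min at room temperature.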
Pf growth 96h: inhibits malaria parasite growth, 96 h; Potency, µM (titrated, usually from 28.7 µM), usual class: inhibitors; P. falciparum luciferase reporter growth, 96 h; hit rate 6.9% among 320,000
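Parasite growth measured via integrated firefly luciferase reporter in P. falciparum. Infected erythrocytes at 2% hematocrit, 0.05% parasitemia final were treated 96 hours at 37 C under 5% CO2, and luminescence was read.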
Pf growth 48h: inhibits P. falciparum growth in the first generation, 48 h | P. falciparum luciferase growth in erythrocytes, 48 h | Potency, µM (highest dose often 28.7 µM), actives largely listed as inhibitors | hit rate 5.9% among 310,000 | AID 504832
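Cell-based growth assay: transgenic P. falciparum expressing firefly luciferase, cultured in red cells within RPMI 1640 containing 0.5% w/v Albumax, 24 mM bicarbonate and gentamycin. A drop in luciferase activity indicates inhibition.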
CHX counter: counter-screen hit for Shiga toxin inhibitors, cycloheximide; hit rate 12% among 300,000; cell reporter, cycloheximide protein synthesis inhibition counterscreen; max response, %; in the data active means max response mostly above about 13%, no sharp cut-off; inactive means mostly below about 14%; further: read at 38.3 µM for the half of the compounds with a filed dose
Hits are given with their value; n = inactive; u = inconclusive; x = not tested or not shown. Shown are actives, neighbours in structure and some others; about 19% of the full set was active somewhere. Unless noted, the call rests on the fitted dose curve; in most records, active means well fitted curve in the direction sought with a large enough effect; inconclusive means small, poorly fitted or top-dose-only effect, or another doubt; inactive means no such curve, though single readings can be large; an effect the other way counts as inactive or inconclusive.

SMILES	SARS PLP yeast	Shiga inhibitor	AMA1-RON2 inh	Pf growth 96h	Pf growth 48h	CHX counter
COc1ccc(CCNC(=O)CCc2cc(OC)c(OC)c(OC)c2)cc1OC	n	n	n	u	x	n
Cc1cc(C)nc(CCNC(=O)c2cc(COc3c(F)cccc3F)on2)n1	n	n	n	u	u	n
CCOC(=O)C1(Cc2ccccc2C)CCCN(Cc2cc(OC)c(O)c(OC)c2)C1 (stereo not drawn)	n	38	n	n	u	13
O=[N+]([O-])c1ccc(CSc2nc3ccccc3[nH]2)cc1	n	38.0	n	u	n	34.7
CCOC(=O)c1c(/N=C/c2ccc(OC)cc2O)sc2c1CCN(C)C2	n	n	n	5.2µM	10µM	n
O=C(N/N=C/c1cccs1)c1cccc(NC(=O)c2ccccc2Cl)c1	n	n	n	n	n	18
N#Cc1c(C(F)(F)F)cc(-c2ccccc2)nc1SCC(=O)Nc1sc2c(c1C#N)CCC2	n	n	n	11.7µM	u	n
Cc1noc(N)c1C(=O)Nc1ccc(C(C)(C)C)cc1	n	136	n	n	n	40
CC1C(=O)N2CCCc3cc(NC(=O)c4ccccc4Br)cc1c32 (stereo not drawn)	n	x	n	n	u	x
COc1ccc(OC)c2sc(N(CCCN(C)C)C(=O)CCS(=O)(=O)c3ccccc3)nc12	n	x	n	n	u	x
COc1cccc(-c2sc3ccc(OC)cc3c2-c2ccc(O)cc2)c1	n	x	n	u	u	x
COc1ccc(-n2c(N)c(C(=O)NCc3ccco3)sc2=S)cc1	n	n	n	u	u	n
COCCn1c(N)c(C(=O)NCC2CCCO2)c2nc3ccccc3nc21 (stereo not drawn)	n	n	n	n	u	n
O=C(/C=C/c1cccc(F)c1)N1CCc2ccccc21	n	102.2	n	n	n	64.7
O=C(Nc1cc(Cl)ccc1N1CCOCC1)c1ccco1	n	n	n	u	n	n
CCN(CC)c1ccc(/C=N/NC(=O)c2ccoc2C)cc1	n	45	n	n	n	25
C/C(=N\NC(=S)Nc1ccc(C)cc1)c1cccc(N)c1	n	54	n	n	u	n
Cn1c2c(c(=O)n(C)c1=O)C1(C(=O)Nc3ccccc31)C(C#N)=C(N)O2 (stereo not drawn)	n	n	n	8.3µM	10µM	n
CN(C)S(=O)(=O)c1cccc(-c2nnc3n2CCCCC3)c1	n	n	n	n	n	n
CS(=O)(=O)c1ccc2nc(NC(=O)C3=NN(c4ccccc4)C(=O)CC3)sc2c1	n	n	n	n	u	n
C/C(=N\NC(=O)c1nnn(-c2nonc2N)c1CSc1ccc(C)cc1)c1cccs1	x	x	n	x	x	x
CCc1ccc(C2=NN(S(C)(=O)=O)C(c3cccs3)C2)cc1 (stereo not drawn)	n	88	n	0.29µM	x	65
On1c(-c2ccccc2)nc2ccccc21	n	n	n	n	n	n
CC(=O)CCC(=O)N1CCC(n2nccc2NC(=O)c2ccccc2C)CC1	n	n	n	n	n	n
S=C(NCc1cccs1)Nc1cccc(Cl)c1Cl	u	45	n	n	n	29
SMILES	SARS PLP yeast	Shiga inhibitor	AMA1-RON2 inh	Pf growth 96h	Pf growth 48h	CHX counter
CCCCCCSc1ccc([C@@H]2[C@@H]3C(=O)N(C)C(=O)[C@@H]3[C@]3(C(=O)OC)CCCCN23)cc1OC	n	x	n	5.86µM	3.29µM	x
CCOc1ccc(/C(O)=C2/C(=O)C(=O)N(c3nc(C)c(C)s3)C2c2ccco2)cc1 (stereo not drawn)	n	122.9	n	n	n	17.5
O=C(Nc1ccccc1O)c1csc2c1CCCC2	n	98	n	n	u	35
COc1ccc2nc(/C=N/NC(=O)[C@@H]3CCCN3C(=O)OC(C)(C)C)ccc2c1	n	76	n	n	n	46
Cc1csc2c(NCCCN3CCOCC3)ncnc12	n	n	n	n	n	n
O=C(Nc1ccccc1C(=O)N1CCOCC1)C1CCCO1 (stereo not drawn)	n	n	n	x	n	n
Cc1c(Cl)cccc1NC(=O)Nc1cc(C(C)(C)C)on1	n	n	n	u	10µM	n
O=C(COc1c(CO)cc(Br)cc1CO)NC1CCCc2ccccc21 (stereo not drawn)	n	n	n	n	n	n
COc1ccc(NC(=S)NC(=O)/C=C/c2ccc(F)cc2)cc1	n	n	n	n	n	n
COC(=O)c1cc(-c2ccc(OC)cc2)on1	n	n	n	u	n	n
Cc1ccc(C(=O)COc2ccc3ccc(=O)oc3c2)cc1	n	n	n	n	n	n
CCCSc1ccc([C@@H]2[C@@H]3C(=O)N(C)C(=O)[C@@H]3[C@]3(C(=O)OC)CCCN23)cc1OC	n	x	n	8.28µM	11.7µM	x
O=C(c1ccccc1)c1ccc(N2CCN(C(=O)c3ccc(F)cc3F)CC2)c(F)c1	x	x	n	x	x	x
COc1ccc(Cn2c(N)c(C#N)c3nc4ccccc4nc32)cc1	n	n	n	u	4.7µM	n
C/C(=N\NC(=O)c1cccs1)c1ccc(C(=O)O)s1	n	82.5	n	n	n	64.0
Cc1ccc(Cn2cccc(NS(C)(=O)=O)c2=O)cc1	n	n	n	n	n	n
O=C1C2CC=CCC2C(=O)N1c1cccc(OS(=O)(=O)c2ccc3ccccc3c2)c1 (stereo not drawn)	n	n	n	3.29µM	x	n
Cc1cc(C)c2c3c(sc2n1)C1(CCSCC1)C(C#N)=C(N)O3	n	29	n	x	n	n
CCOCCCNc1ncnc2c1nc1n2CCCC1	n	n	n	u	n	n
COc1cc2c(cc1NC(=O)CSc1nc3ccccc3[nH]1)oc1ccccc12	n	n	n	u	u	n
CC(C)CC(=O)Nc1cccc(-c2nc3ncccc3o2)c1	n	n	n	u	n	n
Cc1cc(-c2ccccc2)n2nc(N)nc2n1	n	n	n	n	n	n
Cc1ccc2nc(-c3ccc(F)cc3)c(Cc3ccccc3C(F)(F)F)n2c1	x	x	n	x	x	x
S=C(Nc1ccccc1Cl)N(Cc1ccccc1)Cc1cccnc1	n	n	n	n	n	n
Cc1cccc(C)c1NC(=O)CSCc1cccc(CSCC(=O)Nc2c(C)cccc2C)n1	n	n	n	5.2µM	x	n
SMILES	SARS PLP yeast	Shiga inhibitor	AMA1-RON2 inh	Pf growth 96h	Pf growth 48h	CHX counter
COc1ccc(C(=O)N2C(=S)NC(=O)/C2=C\c2ccc(C)cc2)cc1	n	n	n	n	n	22.5
Cc1cc(C)n(-c2ccc(Cl)c(C(=O)Nc3ccc(-c4nnc5n4CCCCC5)cc3)n2)n1	n	n	n	8.28µM	u	n
CCNc1ccc(C(=O)OCC(=O)N(Cc2ccccc2)C(C)(C)C)cc1[N+](=O)[O-]	n	n	n	n	n	n
Cc1cc(OCC(=O)NCC(c2cccs2)N2CCOCC2)ccc1C(C)C (stereo not drawn)	n	x	n	13µM	u	x
Cc1ccc(OC(=O)C2CSC3(C)CCC(=O)N23)c(Br)c1 (stereo not drawn)	n	x	n	5.9µM	n	x
Cn1c(=O)n(C)c2cc(/C=C3/SC(=O)N(CC(=O)N4CCOCC4)C3=O)ccc21	n	n	n	u	n	n
C/C(CC(=O)Nc1cccc(C(F)(F)F)c1)=N\NC(=O)C1CCCCC1	n	n	n	n	n	26.7
O=C(Cc1cccc(C(F)(F)F)c1)Nc1cc(S(=O)(=O)N2CCOCC2)ccc1N1CCCC1	n	x	n	u	u	x
CCc1nc2ccc(C(=O)Nc3ccc(NC(C)=O)cc3)cn2c1N(CCC(C)C)CCN(C)C	x	x	n	x	x	x
CC(=O)Nc1ccc(S(=O)(=O)Nc2cccc(-c3nc4ccccc4o3)c2)cc1	n	n	n	n	x	n
